Bioassay records from PubChem.
The list is not random: actives were taken first. Their share in the collection is about 9%.
HP1b chromo inh – blocks HP1-beta chromodomain binding to methylated histone tails; AlphaScreen HP1-beta / biotin-H3K9me3 peptide binding; Potency, µM (highest dose often 114 µM), without a hit: top-dose activity change, negative = inhibition, hits mostly inhibitors; 0.56% of 390,000 active; AID 540317; also: nearly all actives have a fitted effect of over 70% in size
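Compound inhibition of the preformed complex between 50 nM HP1-beta and 50 nM biotinylated H3K9me3 peptide was read by AlphaScreen. Buffer was PBS pH 7.4 with 0.01% Tween-20. Incubations ran 30 min at room temperature, with 10 ug/mL donor/acceptor beads.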
JMJD2A Tudor – JMJD2A Tudor domain (human) inhibition; Potency, µM (highest dose often 114 µM), without a hit: at the top dose activity change, negative = inhibition, hits mostly inhibitors; AID 504339; 4.4% of 390,000 active; AlphaScreen JMJD2A-Tudor / H3K4me3 peptide binding; O75164; also: % is scaled to controls: 0 for no effect and ±100 for the full control effect; nearly all actives have a fitted effect of over 50% in size
G9a inh – inhibitors of human histone lysine methyltransferase G9a; G9a H3K9 monomethylation, AlphaScreen, 2 h; Potency, µM (series often up to 102 µM), for the others: at the top dose activity, negative = inhibition, usual class: inhibitors; 8.8% of 350,000 active; AID 504332; also: % is scaled to controls: 0 for no effect and ±100 for the full control effect; nearly all actives have a fitted effect of over 75% in size
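G9a (20 nM) was preincubated 15 min with compound, then reacted 2 h at room temperature with 500 nM biotin-H3K9 peptide and 20 µM SAM. Monomethyl-H3K9 detected by AlphaScreen using anti-H3K9me1 antibody.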
BAZ2B inh – blocks human BAZ2B. AID 504333. Potency, µM (highest dose often 114 µM), for the others: top-dose activity change, negative = inhibition, actives largely listed as inhibitors. AlphaScreen BAZ2B-H3K14Ac peptide displacement. 4.4% of 360,000 active; also: % is scaled to controls: 0 for no effect and ±100 for the full control effect; nearly all actives have a fitted effect of over 60% in size
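Compounds, titrated to a top concentration of 110 uM, were incubated 30 min at room temperature with preformed BAZ2B/acetyl-K14 H3 peptide complex (50 nM each). Proximity signal was measured by AlphaScreen after 20 min with beads.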
PLK1 PBD block – blocks phosphopeptide binding to human PLK1 polo-box domain | Plk1 PBD binding of FITC phosphopeptide, fluorescence polarization | AID 720504 | 2.8% of 360,000 active | Potency, µM, without a hit: max response, negative = inhibition, hits mostly inhibitors | P53350; also: series mostly up to about 57 µM; % is scaled to controls: 0 for no effect and ±100 for the full control effect; nearly all actives have a fitted effect of over 65% in size
Target sequence (P53350 whole entry, looked up, the tested form may be a part): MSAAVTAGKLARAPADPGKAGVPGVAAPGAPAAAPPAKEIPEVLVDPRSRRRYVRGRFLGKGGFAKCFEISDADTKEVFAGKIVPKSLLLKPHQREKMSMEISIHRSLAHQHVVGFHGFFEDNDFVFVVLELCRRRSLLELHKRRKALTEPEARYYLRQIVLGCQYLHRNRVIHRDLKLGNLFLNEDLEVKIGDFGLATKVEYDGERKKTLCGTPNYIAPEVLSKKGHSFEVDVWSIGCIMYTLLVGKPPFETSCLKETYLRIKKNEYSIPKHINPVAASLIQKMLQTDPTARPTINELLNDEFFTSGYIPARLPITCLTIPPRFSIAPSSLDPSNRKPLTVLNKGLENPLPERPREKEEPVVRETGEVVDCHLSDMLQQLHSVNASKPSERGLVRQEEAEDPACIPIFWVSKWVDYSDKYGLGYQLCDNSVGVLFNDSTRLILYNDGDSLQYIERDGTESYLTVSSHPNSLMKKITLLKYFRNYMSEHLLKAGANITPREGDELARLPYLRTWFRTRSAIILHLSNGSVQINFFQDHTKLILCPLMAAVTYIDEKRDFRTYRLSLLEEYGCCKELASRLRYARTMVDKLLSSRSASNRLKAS
ALOX12 inh – blocks human arachidonate 12S-lipoxygenase. purified 12hLO, xylenol orange hydroperoxide absorbance. Potency, µM (top dose mostly 108 µM), for the others: top-dose activity change, negative = inhibition, most hits filed as inhibitors. 1.1% of 580,000 active. AID 1671190; also: % is scaled to controls: 0 for no effect and ±100 for the full control effect
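Hydroperoxide product was detected by ferrous iron/xylenol orange as the 573 to 405 nm absorbance ratio. Arachidonic acid at 40 uM (final) was turned over for 30 min at room temperature by 150 nM human 12hLO, pH 7.0 Hepes buffer, after 15 min compound preincubation.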
An asterisk follows results filed as active; ? = inconclusive; . = no result given; ! = repeats disagree; [ ] = another dose, or the depositor's remark. Calls follow the shape of the dose curve; as a rule, active = well fitted curve in the direction sought with a large enough effect; inconclusive = small, poorly fitted or top-dose-only effect, or another doubt; inactive = no such curve, though single readings can be large; an effect the other way counts as inactive or inconclusive. Potency is read from the fitted curve at half-maximal effect.

SMILES	HP1b chromo inh	JMJD2A Tudor	G9a inh	BAZ2B inh	PLK1 PBD block	ALOX12 inh
CN1CCc2nc(SCC(=O)Nc3cccc(F)c3)c(C#N)c(-c3cccs3)c2C1	-21%	?	.	50µM*	?	?
O=C(NCCc1cccnc1)c1ccc(Cl)cc1Cl	.	.	.	.	.	40%
CCCCN(CC)C(=S)Nc1ccc2nc(N3CCN(C)CC3)cc(C)c2c1	-1%[57 µM]	?	40µM*	?	-13%	2%
Cc1ccc(S(=O)(=O)n2nc(-c3ccco3)nc2SCc2ccccc2)cc1	21%	-29%	?	?	-2%	?
COCc1ccc(C(=O)Nc2cccc(S(=O)(=O)N(C)c3ccccc3)c2)cc1	19%[57 µM]	-11%	.	.	1%	-18%
CC1CCN(S(=O)(=O)c2ccc3ccccc3c2)CC1	151%	39%	?	23%	-13%	15%
O=C(Nc1ccc(N2CCCC2)cc1)c1cccc(Cl)c1Cl	13%	?	?	-2%	-3%	?
O=C(c1ccccc1)[C@@H]1[C@@H](C(=O)c2ccco2)[C@@]2(C(=O)Nc3ccccc32)[C@H]2c3ccccc3C=CN12	.	.	.	.	.	14µM*
O=C(/C=C/c1cccs1)Nc1scc(-c2ccccc2)c1C(=O)O	?	7.1µM*	32µM*	.	?	45µM*
CC(C)(C)NCC(O)COCc1ccc(Cl)cc1 (centres undefined)	1%	-10%[11.4 µM]	-32%[12.7 µM]	6%	24µM*	0%
CCOC(=O)C1CCN(CCC(=O)Nc2ccccc2OC)CC1	22%	-5%	?	-12%	.	-3%
CCOc1cc(CNc2ccc(N3CCCC3)cc2)cc(Cl)c1OC	20µM*	11µM*	10µM*	13µM*	-23%	?
Cc1c(C(=O)NN)nn(-c2ccc(Cl)cc2)c(=O)c1C#N	6%	-25%	45µM*	-11%	-3%	-8%
O=C(O)c1cc(NN=Nc2ccc(Br)cc2)cc([N+](=O)[O-])c1	-2%	?	32µM*	-11%	?	?
O=C1C=C(c2ccccc2)C[C@H](c2cccs2)[C@H]1n1nnc([N+](=O)[O-])n1	?	?	?	?	?	50µM*
COc1ccc(N2CCN(CCCn3c(=S)[nH]c4ccccc4c3=O)CC2)cc1	27%	?	7%	28µM*	2%	0%
Cc1cc(=O)[nH]c(NN=C2C3CC4CC(C3)CC2C4)n1	43%	?	2.5µM*	8%	-4%	-3%
O=C(c1ccccc1)C(CN1CCCCC1)c1ccccc1 (centres undefined)	26%	16%	.	.	?	45µM*
C/C(=N/NS(=O)(=O)c1ccc(F)cc1)c1ccncc1	32%	-22%	22µM*	-14%	?	?
Cc1ccc2c(C(=O)O)cc(-c3ccccc3)nc2c1C	.	.	.	.	.	-14%
COc1ccc(S(=O)(=O)N2CCCCC2)cc1NC(=S)Nc1cccc(Cl)c1C	-22%	-23%	-9%[59 µM]	-36%	-13%	40µM*
O=C(O)c1ccccc1NCN1C(=O)C2CC=C(Cl)CC2C1=O (centres undefined)	27%	-8%	7%[2.33 µM]	-18%	-8%	-16%
COc1ccc(CN2CCN(C(=O)c3ccco3)CC2)cc1OC	25µM*	-20%[11.4 µM]	10µM*	40µM*	-9%	?
CCc1ccc(NC(=O)Cn2c(N3CCc4ccccc4C3)nc(C)cc2=O)cc1	.	.	.	.	.	-9%
Cc1ccc([N+](=O)[O-])cc1S(=O)(=O)NCCc1c(C)[nH]c2ccccc12	-31%	?	?	50µM*	-4%	-27%
SMILES	HP1b chromo inh	JMJD2A Tudor	G9a inh	BAZ2B inh	PLK1 PBD block	ALOX12 inh
O=C(OCC(=O)N1CCN(S(=O)(=O)c2ccc(Cl)cc2)CC1)C1CCC1	13%	-2%	-39%	4%	-5%	-10%
C/C(=N\OC(=O)c1cccc(C(F)(F)F)c1)c1sc(-c2ccccc2)nc1C	41%	-1%	-19%[12.7 µM]	-2%	-5%	19%
O=C1c2ccccc2C2(c3ccccc3)NCCCN12 (centres undefined)	46%	10%	8%	3%	3%	-14%
CN(C)c1ccc(/C=C(\NC(=O)c2ccccc2)C(=O)NCc2ccncc2)cc1	-7%	-31%	28µM*	-22%	-3%	2%
COC(=O)C1=C[C@@H](C(=O)OC)C2C3=C(C(=O)C24CCCCC4)[C@H](C)n2c(=O)n(C)c(=O)n2[C@@H]3C1 (some centres undefined)	6%	-26%	.	.	-11%	-13%
CN(Cc1ccc(Cl)cc1Cl)C(=O)C1CC(=O)N(Cc2ccco2)C1 (centres undefined)	.	.	.	.	-10%	?
O=C(O)Cn1ccnc1	2%	-16%	?	?	0%	?
COc1cccc(NC(=O)c2nc(SC)ncc2Cl)c1	37%	-5%	-15%	-1%	-4%	-6%
N#CC(C(=O)CSc1ccc2c(c1)OCCO2)c1nc(-c2ccccc2)cs1 (centres undefined)	.	.	.	.	.	10µM*
CCOc1ccc(NC(=O)c2cc3cc(OCC)ccc3n2C)cc1	.	.	.	.	.	57%
Cc1ccc(CNC(=O)c2ccc(-n3cccc3)cc2)cc1	22µM*	40µM*	?	25µM*	?	?
Cn1cnc([N+](=O)[O-])c1Sc1nc2ccccc2[nH]1	15%	-9%	-3%	25%	-12%	0%
CCCCNC(=O)CCC(=O)Nc1ccc2nc(N3CCN(C)CC3)cc(C)c2c1	12%[57 µM]	-20%	-9%[59 µM]	-20%	-3%	-5%
O=C(CSc1n[nH]c(=O)[nH]c1=O)N1CCCCCC1	?	-12%[11.4 µM]	.	-1%	27µM*	2%
O=C(Nc1ncccc1O)c1ccc(OCC2CCCO2)cc1 (centres undefined)	39%	-24%	-8%	79µM*	-9%	15%
COc1ccc(C2CC(=O)c3cc(-c4nc(-c5cccc([N+](=O)[O-])c5)cs4)c(=O)n(-c4cc(C)cc(C)c4)c3C2)cc1 (centres undefined)	18%	-10%	-37%[59 µM]	-10%	.	-11%
COC(=O)c1cc(=O)n(Cc2ccc3c(c2)OCO3)c(=Nc2ccccc2)s1	-17%	?	?	?	-3%	-17%
CCOC(=O)c1ccc2c(c1)n(CC)c(C)[n+]2CC	16%	-2%	?	-32%	8%	?
COc1ccc(-n2c(Cc3cccn3C)nnc2SCC(=O)NCc2ccc(F)cc2)cc1	5%	-32%	45µM*	?	-8%	394%
CC1CCc2c(sc(N)c2C(N)=O)C1 (centres undefined)	-21%	?	?	-30%	27µM*	?
CCSc1nnc(NC(=O)C2CCCN(S(=O)(=O)c3cnc[nH]3)C2)s1 (centres undefined)	15%	?	?	3%	30µM*	9%
